The full ranking holds about 8,300 sequences; the median of “log2 fold change of degron read counts, EGFP-low vs EGFP+ sorted cells (limma voom), compound-induced degradation” is about -1.1, and the highest 2% start at about 3.2. The entries come from a sample that favours the highest values as a whole.
Target: T1, CRBN, Q96SW2
T1 chain: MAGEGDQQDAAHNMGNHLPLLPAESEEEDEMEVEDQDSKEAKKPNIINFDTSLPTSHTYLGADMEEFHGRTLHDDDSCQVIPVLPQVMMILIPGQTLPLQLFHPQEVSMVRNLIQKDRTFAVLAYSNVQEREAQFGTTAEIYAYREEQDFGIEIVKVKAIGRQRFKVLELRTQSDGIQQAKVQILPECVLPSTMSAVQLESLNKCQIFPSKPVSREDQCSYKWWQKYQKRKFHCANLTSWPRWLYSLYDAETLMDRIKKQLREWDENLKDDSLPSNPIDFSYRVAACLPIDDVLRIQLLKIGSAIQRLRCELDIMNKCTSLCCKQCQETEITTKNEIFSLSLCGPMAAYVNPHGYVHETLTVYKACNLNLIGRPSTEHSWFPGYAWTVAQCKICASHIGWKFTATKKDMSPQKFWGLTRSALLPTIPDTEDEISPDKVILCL
Experiment: log2 fold change of degron read counts, EGFP-low vs EGFP+ sorted cells (limma voom), compound-induced degradation; higher = more compound-induced degradation of the degron-EGFP fusion; degrons are variants of IKZF1/3 zinc finger 2; compound dose not given here
Conditions: Jurkat, 18 h

[1] = compound: compound 19 (5-tert-butyl-thalidomide)
[2] = compound: compound 22 (5-morpholino-thalidomide)
[3] = compound: compound 33 (diphenyl IMiD analogue)
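Further: pooled lentiviral library of zinc finger degron-EGFP fusions in mCherry-positive Jurkat cells, FACS-sorted after compound exposure, with degron abundance counted by next-generation sequencing.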

B1: 46L_47M_49E_50I_52G_53F_54L_55C_67L_, Q9UKT9 (peptide)
chain: LMCEICGFLCTQKGNLLRHIKL
log2 fold change of degron read counts [1]: -1.21 | log2 fold change of degron read counts [2]: -1.08 | log2 fold change of degron read counts [3]: 0.82 | log2 fold change of degron read counts (compound: thalidomide): 0.189

B2: 46L_47G_49E_50I_52G_53F_54F_55C_67L_, Q9UKT9 (peptide)
chain: LGCEICGFFCTQKGNLLRHIKL
log2 fold change of degron read counts [1]: 1.15 | log2 fold change of degron read counts [2]: 0.461 | log2 fold change of degron read counts [3]: 0.628 | log2 fold change of degron read counts (compound: thalidomide): 0.198

B3: 46F_47I_49E_50Q_52G_53A_54E_55F_67L_, Q9UKT9 (peptide)
chain: FICEQCGAEFTQKGNLLRHIKL
log2 fold change of degron read counts [1]: -2.28 | log2 fold change of degron read counts [2]: -1.92 | log2 fold change of degron read counts [3]: -1.09 | log2 fold change of degron read counts (compound: thalidomide): -0.382

B4: 46F_47M_49S_50V_52G_53H_54P_55F_67L_, Q9UKT9 (peptide)
chain: FMCSVCGHPFTQKGNLLRHIKL
log2 fold change of degron read counts [1]: -2.27 | log2 fold change of degron read counts [2]: -1.78 | log2 fold change of degron read counts [3]: -1.3 | log2 fold change of degron read counts (compound: thalidomide): -1.51

B5: 46L_47L_49N_50Q_52G_53F_54M_55C_67L_, Q9UKT9 (peptide)
chain: LLCNQCGFMCTQKGNLLRHIKL
log2 fold change of degron read counts [1]: -1.85 | log2 fold change of degron read counts [2]: -1.98 | log2 fold change of degron read counts [3]: -1.61 | log2 fold change of degron read counts (compound: thalidomide): -1.33

B6: 46F_47Y_49D_50Q_52G_53A_54Y_55F_67L_, Q9UKT9 (peptide)
chain: FYCDQCGAYFTQKGNLLRHIKL
log2 fold change of degron read counts [1]: -0.745 | log2 fold change of degron read counts [2]: -1.31 | log2 fold change of degron read counts [3]: -1.38 | log2 fold change of degron read counts (compound: thalidomide): -2.23

B7: 46F_47D_49N_50Q_52G_53H_54Q_55F_67L_, Q9UKT9 (peptide)
chain: FDCNQCGHQFTQKGNLLRHIKL
log2 fold change of degron read counts [1]: -2.63 | log2 fold change of degron read counts [2]: -3.11 | log2 fold change of degron read counts [3]: -2.64 | log2 fold change of degron read counts (compound: thalidomide): -2.65

B8: 46F_47D_49E_50I_52G_53A_54H_55F_67L_, Q9UKT9 (peptide)
chain: FDCEICGAHFTQKGNLLRHIKL
log2 fold change of degron read counts [1]: 3.28 | log2 fold change of degron read counts [2]: 0.822 | log2 fold change of degron read counts [3]: -0.326 | log2 fold change of degron read counts (compound: thalidomide): 1.02

B9: 46F_47V_49E_50I_52G_53A_54H_55F_67L_, Q9UKT9 (peptide)
chain: FVCEICGAHFTQKGNLLRHIKL
log2 fold change of degron read counts [1]: 0.302 | log2 fold change of degron read counts [2]: 1.59 | log2 fold change of degron read counts [3]: 1.49 | log2 fold change of degron read counts (compound: thalidomide): 1.95

B10: 46F_47S_49E_50I_52G_53A_54H_55F_67L_, Q9UKT9 (peptide)
chain: FSCEICGAHFTQKGNLLRHIKL
log2 fold change of degron read counts [1]: 2.47 | log2 fold change of degron read counts [2]: 0.831 | log2 fold change of degron read counts [3]: 0.776 | log2 fold change of degron read counts (compound: thalidomide): 0.206

B11: 46F_47V_49E_50I_52G_53R_54H_55F_67L_, Q9UKT9 (peptide)
chain: FVCEICGRHFTQKGNLLRHIKL
log2 fold change of degron read counts [1]: -2.45 | log2 fold change of degron read counts [2]: -1.78 | log2 fold change of degron read counts [3]: -2.13 | log2 fold change of degron read counts (compound: thalidomide): -0.209

B12: 46F_47T_49E_50I_52G_53H_54L_55F_67L_, Q9UKT9 (peptide)
chain: FTCEICGHLFTQKGNLLRHIKL
log2 fold change of degron read counts [1]: -2.72 | log2 fold change of degron read counts [2]: -3.75 | log2 fold change of degron read counts [3]: -2.61 | log2 fold change of degron read counts (compound: thalidomide): -2.41

B13: 46F_47Y_49P_50I_52G_53H_54C_55F_67L_, Q9UKT9 (peptide)
chain: FYCPICGHCFTQKGNLLRHIKL
log2 fold change of degron read counts [1]: -1.24 | log2 fold change of degron read counts [2]: -1.33 | log2 fold change of degron read counts [3]: -0.382 | log2 fold change of degron read counts (compound: thalidomide): -1.61

B14: 46F_47W_49P_50V_52G_53A_54N_55F_67L_, Q9UKT9 (peptide)
chain: FWCPVCGANFTQKGNLLRHIKL
log2 fold change of degron read counts [1]: 3.05 | log2 fold change of degron read counts [2]: 3.85 | log2 fold change of degron read counts [3]: 2.12 | log2 fold change of degron read counts (compound: thalidomide): 1.69

B15: 46F_47E_49P_50V_52G_53A_54N_55F_67L_, Q9UKT9 (peptide)
chain: FECPVCGANFTQKGNLLRHIKL
log2 fold change of degron read counts [1]: -0.535 | log2 fold change of degron read counts [2]: -0.523 | log2 fold change of degron read counts [3]: 2.7 | log2 fold change of degron read counts (compound: thalidomide): 3.16

B16: 46F_47Y_49P_50V_52G_53A_54N_55F_67L_, Q9UKT9 (peptide)
chain: FYCPVCGANFTQKGNLLRHIKL
log2 fold change of degron read counts [1]: 2.82 | log2 fold change of degron read counts [2]: 3.69 | log2 fold change of degron read counts [3]: 2.32 | log2 fold change of degron read counts (compound: thalidomide): 1.3

B17: 46F_47E_49N_50I_52G_53A_54N_55F_67L_, Q9UKT9 (peptide)
chain: FECNICGANFTQKGNLLRHIKL
log2 fold change of degron read counts [1]: -1.93 | log2 fold change of degron read counts [2]: -1.27 | log2 fold change of degron read counts [3]: 1.75 | log2 fold change of degron read counts (compound: thalidomide): 2.22

B18: 46F_47W_49N_50I_52G_53A_54N_55F_67L_, Q9UKT9 (peptide)
chain: FWCNICGANFTQKGNLLRHIKL
log2 fold change of degron read counts [1]: 2.27 | log2 fold change of degron read counts [2]: 3.62 | log2 fold change of degron read counts [3]: 1.88 | log2 fold change of degron read counts (compound: thalidomide): 0.44

B19: 46F_47L_49P_50V_52G_53A_54N_55F_67L_, Q9UKT9 (peptide)
chain: FLCPVCGANFTQKGNLLRHIKL
log2 fold change of degron read counts [1]: -0.132 | log2 fold change of degron read counts [2]: 0.243 | log2 fold change of degron read counts [3]: 1.67 | log2 fold change of degron read counts (compound: thalidomide): 1.54

B20: 46F_47V_49P_50V_52G_53A_54N_55F_67L_, Q9UKT9 (peptide)
chain: FVCPVCGANFTQKGNLLRHIKL
log2 fold change of degron read counts [1]: -0.407 | log2 fold change of degron read counts [2]: 2.43 | log2 fold change of degron read counts [3]: 1.69 | log2 fold change of degron read counts (compound: thalidomide): 2.77

B21: 46F_47Q_49P_50V_52G_53A_54N_55F_67L_, Q9UKT9 (peptide)
chain: FQCPVCGANFTQKGNLLRHIKL
log2 fold change of degron read counts [1]: 0.19 | log2 fold change of degron read counts [2]: 2.02 | log2 fold change of degron read counts [3]: 1.9 | log2 fold change of degron read counts (compound: thalidomide): 3.48

B22: 46F_47S_49P_50V_52G_53A_54N_55F_67L_, Q9UKT9 (peptide)
chain: FSCPVCGANFTQKGNLLRHIKL
log2 fold change of degron read counts [1]: 1.92 | log2 fold change of degron read counts [2]: 1.29 | log2 fold change of degron read counts [3]: 1.78 | log2 fold change of degron read counts (compound: thalidomide): 0.865

B23: 46F_47N_49P_50V_52G_53A_54N_55F_67L_, Q9UKT9 (peptide)
chain: FNCPVCGANFTQKGNLLRHIKL
log2 fold change of degron read counts [1]: 1.79 | log2 fold change of degron read counts [2]: 0.637 | log2 fold change of degron read counts [3]: 0.771 | log2 fold change of degron read counts (compound: thalidomide): 0.306

B24: 46F_47M_49P_50V_52G_53A_54N_55F_67L_, Q9UKT9 (peptide)
chain: FMCPVCGANFTQKGNLLRHIKL
log2 fold change of degron read counts [1]: -0.564 | log2 fold change of degron read counts [2]: 1.22 | log2 fold change of degron read counts [3]: 2.92 | log2 fold change of degron read counts (compound: thalidomide): 1.69

B25: 46F_47Y_49N_50I_52G_53A_54N_55F_67L_, Q9UKT9 (peptide)
chain: FYCNICGANFTQKGNLLRHIKL
log2 fold change of degron read counts [1]: 1.69 | log2 fold change of degron read counts [2]: 2.89 | log2 fold change of degron read counts [3]: 1.33 | log2 fold change of degron read counts (compound: thalidomide): 0.00754

Reference: the supplement of paper PMC12645437, “Orthogonal IMiD-Degron Pairs Induce Selective Protein Degradation in Cells” (ACS Chemical Biology, 2025)
